The campaign covered roughly 300,000 compounds. About 4,000 (1.3%) were called active.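 The calls were made as follows: active = mean replicate score, as percent of positive control median, at least 50; inconclusive = mean below 50 but one replicate at or above 50; inactive = mean and every replicate below 50.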 Many of the other results were omitted from the sample, so actives are more common in it than they were.

For orientation: inhibition means the relative decrease from the control value, in per cent.

The nature of the test: S. pyogenes SKKanGAS growth inhibitors in kanamycin, primary screen, streptokinase expression inhibitor project, SKKanGAS strain, BacTiter-Glo luminescence (AID 1662).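 Also: strain carries kanamycin resistance gene driven by streptokinase promoter and grows in 40 µg/ml kanamycin; loss of luminescence reflects streptokinase promoter inhibition or plain growth inhibition; 0% = median of DMSO wells and 100% = positive control at its reference dose.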 Particulars: 6 h, at 7.5 µM, active compounds read high.
`O=c1[nH]c(=O)n(Cc2ccccc2)c(O)c1/C=N/Nc1c(F)c(F)c(F)c(F)c1F`: the inhibition was 6.55% (inactive). With `O=C(N/N=C/c1c(O)n(C2CC2)c(=S)[nH]c1=O)c1ccccc1`, the inhibition is -1.33% (inactive).

Turning to `O=C(Cc1ccccc1)N1CCN(C2CCCCCC2)CC1`, the inhibition was 4.36% (inactive). Under `COC(=O)N(c1ccc(OC)cc1)P1(=S)OCCC(C)O1` (stereo not given) stands -2.38% (inactive); under `CCCCCn1c(=O)c(C(=O)NCc2ccccn2)c(O)c2ccccc21`, 6.78% (inactive).

In the case of `CCCCCn1c(=O)c(C(=O)NCc2ccccc2)c(O)c2ccccc21`, the inhibition was 86% (active). In the case of `COc1ccccc1OC(=O)c1ccc(C)c(S(=O)(=O)N2CCOCC2)c1`, the inhibition was 3.63% (inactive). Under `CCOP(=S)(OCC)SCOC(=O)NCC(=O)OC` stands 3.28% (inactive); under `CCCCn1c(=O)c(C(=O)Nc2ccccc2Cl)c(O)c2ccccc21`, -1.86% (inactive). The result for `CCCCCCCCCCCCn1ccc(=N)cc1` reads 93.3% (active).

As to `CC1(C)C(c2ccccc2)=NC(c2cccnc2)=[N+]1[O-]`, the inhibition is -22% (inactive). Under `O=[N+]([O-])c1ccc(C2C3C(c4ccccc4)=NC4(CCCCC4)N32)cc1` (stereo not given) stands 4.96% (inactive). Under `Cc1cccc(NC(=O)OC2CN3CCC2CC3)c1` (stereo not given) stands 0.418% (inactive); under `O=C(N/N=C/c1c(O)n(Cc2ccccc2)c(=O)[nH]c1=O)c1ccccc1`, 56.7% (active).

As for `COC(=O)C1=C(c2cc3ccccc3o2)C[C@@H]2CC[C@H]1N2C(=O)NC1CCCCC1`, the inhibition is 7.09% (inactive).

(Values after PubChem BioAssay AID1662 (Broad Institute, 2009).)
